Bioassay records deposited in PubChem by several laboratories.
MRP-1 activ: activators of MRP-1. H69AR cells + doxorubicin, viability rescue, CellTiter-Glo. actives 0.61% (n = 140,000). viability increase, % at 10 µM;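 active means viability gain under doxorubicin at or above a set limit, the compound median plus 3 SD, cut at about 4.7% in these data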;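 further: MRP-1 overexpressing cells given doxorubicin 25 µM after compound pretreatment; 18-22 h compound pretreatment then 72 h with doxorubicin before readout; 0% = doxorubicin-only wells and 100% = vehicle-treated cells without doxorubicin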
MRP reversal: reverses drug resistance mediated by MRP. H69AR cells + 2 uM doxorubicin, CellTiter-Glo, 72 h. differential viability (reversal), % at 10 µM. actives 0.04% (n = 85,000);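 active means viability drop by adding the cancer drug above about 55%, with treated viability meeting a 40% cutoff, limit read from the data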;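 further: viability without doxorubicin minus viability with 2 µM doxorubicin for each compound; larger differential means the compound sensitizes cells more to doxorubicin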
IL1B NFkB pot: enhances IL-1B driven NFkB nuclear translocation | HUVEC IL-1B NFkB p65 nuclear translocation imaging | activation, % at 2 µM | actives 0.3% (n = 94,000) | AID 819;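 active means activation above 40%, about the mean plus 3 SD, also judged a hit on visual image review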;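 further: percent activation is computed from the nuclear over cytoplasmic p65 intensity ratio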
IL1B cytotox: HUVEC cytotoxicity counter-screen, IL-1B stimulated. cell count reduction, % at 2 µM. actives 0.41% (n = 94,000). HUVEC cell count loss, Hoechst imaging;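 active means cell count reduction more than 3 SD above the screen-wide mean, cut at about 70% in these data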;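 further: normalized per plate to untreated control cells as the no-loss baseline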
SDO1 yeast rescue: restores growth of sdo1-depleted yeast; S. cerevisiae sdo1-depleted JHY4D growth rescue, OD600 30 h; hits give high values; pdr5 snq2 efflux-pump mutant strain; z-score at 10 µM; actives 0.21% (n = 140,000); AID 817;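 active means z-score above 3 at both the 24 hr and the 30 hr optical density reads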;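 further: z-score against mean and SD of all compound wells on the same plate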
NFkB transloc inh: blocks IL-1B driven NFkB nuclear translocation in HUVEC cells | HUVEC IL-1B NFkB p65 nuclear translocation imaging | inhibition, % at 2 µM | actives 0.43% (n = 94,000);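 active means inhibition above about 30% together with a positive call from visual inspection of the well image, limit read from the data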;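 further: nuclear over cytoplasmic p65 intensity ratio measured by imaging; 0% = IL-1B stimulated DMSO wells and 100% = unstimulated DMSO wells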
Active calls of the source: *; x = not tested or not shown. Hits are enriched below; roughly 1.4% of the tested compounds scored in any of these assays.

SMILES | MRP-1 activ | MRP reversal | IL1B NFkB pot | IL1B cytotox | SDO1 yeast rescue | NFkB transloc inh
N#Cc1c(NC(=O)CSc2nnc(-c3ccccc3)o2)sc2c1CCCC2 | 0.8 | x | 5.8 | 17.3 | 0.03 | -5.8
CC(C)(C)C(=O)NC(=S)Nc1ccc(F)cc1 | -1.6 | x | x | x | -0.02 | x
O=C(Cn1c(=O)n(CCCCC(=O)NC2CCCC2)c(=O)c2ccccc21)NCCC1=CCCCC1 | -2.4 | x | -40.5 | 2.7 | 0.43 | 40.5*
COc1ccc2cc3cc(C(=O)NC(C)C)oc3nc2c1 | -0.8 | 17.2 | -4.7 | 5.7 | 0.43 | 4.7
CCN(CC)C(=O)Cn1nc(-c2ccccc2O)nc1SCC(=O)Nc1ccc(OC)cc1 | -1.7 | -14.0 | 11.7 | 26.1 | -0.76 | -11.7
O=C1CCCC(=O)C1=C1SCCCS1 | 2.5 | x | x | x | 0.48 | x
COc1ccc(/C=N/NC(=O)CCc2c(C)n[nH]c2C)cc1O | 0.4 | -2.6 | 55.1* | -9.4 | 0.14 | -55.1
CCS(=O)(=O)NCCc1csc(-c2cccnc2)n1 | -2.8 | x | 3.2 | 6.3 | 0.24 | -3.2
Cc1nc(-c2ccccc2O)n(-c2ccccc2)n1 | -0.8 | 9.0 | 7.7 | 11.2 | 0.21 | -7.7
CC12C(=O)N(c3ccc(C(=O)N4CCOCC4)cc3)C(=O)C1C1c3ccccc3C2c2ccccc21 (stereo not given) | -2.4 | x | x | x | -0.01 | x
CCN(CC)c1ccc(-c2nn3c(-c4ccccc4OC)nnc3s2)cc1 | -5.3 | -6.0 | -28.9 | 71.0* | -0.83 | 28.9
Cc1ccc(CC2SC(=Nc3ccccc3)N(c3ccccc3)C2=O)cc1 (stereo not given) | 5.7* | x | x | x | -0.58 | x
Cc1nc(/N=C(\N)Nc2ccccc2)nc2ccccc12 | -4.2 | -15.7 | 2.0 | 9.6 | -0.85 | -2.0
O=C(COC(=O)COc1ccc(Cl)cc1)NCc1cccs1 | -0.3 | x | x | x | -0.09 | x
COc1ccc(N2CCN(c3oc(COc4ccc(Cl)cc4)nc3C#N)CC2)cc1 | 5.8* | x | -3.1 | 11.0 | -1.04 | 3.1
COCc1cc(C)nc(OCC(=O)N/N=C/c2ccc(-c3cc([N+](=O)[O-])ccc3C)o2)c1C#N | 4.7* | x | -8.4 | -26.6 | -0.16 | 8.4
COc1ccc(-n2c(SC3CCOC3=O)nc3ccccc32)cc1 (stereo not given) | 1.7 | -4.4 | -2.1 | -2.9 | -0.02 | 2.1
COc1cccc(/C=N/NC(=O)C(=O)N2CCCC2)c1OC | -2.0 | x | -1.9 | 29.0 | 0.85 | 1.9
CCOc1cc(/C=C\c2[nH]c(=O)[nH]c(=O)c2[N+](=O)[O-])ccc1OC(C)CC (stereo not given) | -0.7 | 14.4 | 47.5* | -67.4 | 0.51 | -47.5
COc1cc(NC(=O)Cn2nc(C(F)(F)F)c(Br)c2C)cc([N+](=O)[O-])c1 | -3.1 | x | x | x | -1.51 | x
CCCCn1c(SCC(=O)N2CCOCC2)nnc1-c1cccs1 | -1.6 | x | 5.7 | -1.3 | 0.5 | -5.7
CCN1CCCC1Cn1cnc2c([nH]c3cccc(Cl)c32)c1=O (stereo not given) | -3.0 | 17.0 | -30.0 | -10.6 | -0.93 | 30.0*
Cc1ccc(CC2S/C(=C(/C#N)C(=O)NCc3ccco3)N(c3ccccc3)C2=O)cc1 (stereo not given) | 6.6* | -32.8 | -3.1 | -3.6 | 0.83 | 3.1
Cn1c(=O)[nH]c(=O)c2c1nc(N1CCCCCC1)n2CCCSc1nnnn1-c1ccccc1 | -4.1 | x | x | x | -0.75 | x
Cc1cccc2cc(-c3ccccc3)c(-c3ccccc3)c[n+]12 | -1.3 | x | x | x | -0.17 | x
SMILES | MRP-1 activ | MRP reversal | IL1B NFkB pot | IL1B cytotox | SDO1 yeast rescue | NFkB transloc inh
O=C(Nc1cccc(Cl)c1)N(Cc1nc2ccccc2c(=O)[nH]1)Cc1cccs1 | -3.6 | x | x | x | -0.05 | x
C=CCn1c(SCC(=O)N2CCc3ccccc3C2)nc2sc(C)cc2c1=O | -1.4 | x | 27.2 | -13.9 | -1.7 | -27.2
COc1ccc2c(c1)[nH]c(=O)c1sc3ccccc3c12 | -2.7 | x | x | x | -1.27 | x
FC(F)(F)c1cccc(CNc2ncccc2-c2nc3cc(Cl)ccc3o2)c1 | 5.2* | x | 33.9 | -42.4 | -1.34 | -33.9
NS(=O)(=O)c1ccc(CNC(=O)CC23CC4CC(CC(C4)C2)C3)cc1 | -0.2 | x | -32.0 | 11.7 | 0.93 | 32.0*
CCn1c(SCC(=O)Nc2cc3oc4ccccc4c3cc2OC)nnc1-c1cccs1 | -2.3 | -1.1 | 40.7* | -5.8 | -1.67 | -40.7
CNC[C@H](O)c1ccc(O)c(O)c1 | 7.1* | x | x | x | 0.32 | x
Cc1nc(Cl)sc1C(=O)Nc1cccc(Cl)c1C | -4.2 | x | x | x | -0.37 | x
COc1ccc(C(=O)/C=C/c2ccccc2C(F)(F)F)cc1 | -2.0 | x | -6.0 | -5.3 | -1.43 | 6.0
CCN(CC)CCCn1c(=S)[nH]c2cc(Cl)ccc2c1=O | -3.7 | 9.5 | 0.4 | 78.5* | -0.64 | -0.4
Cc1ccc2nc(Nc3nc(CSc4nc5ccccc5s4)cc(=O)[nH]3)nc(C)c2c1 | 11.2* | x | x | x | -0.35 | x
COc1cc2c(cc1NC(=O)CSc1nnc(Cc3cccs3)n1C)oc1ccccc12 | -1.6 | -16.3 | 2.0 | -34.7 | -2.05 | -2.0
CCCNC(=O)CN(c1cccc(F)c1)S(C)(=O)=O | -1.6 | x | x | x | 0.06 | x
Cc1ccc2nc(/N=C(\N)NC(=O)N3c4ccccc4Sc4ccccc43)nc(C)c2c1 | 8.7* | x | x | x | -0.03 | x
COc1cc(NC(=O)Nc2cccc(C(C)=O)c2)cc(OC)c1OC | -1.6 | 8.0 | -7.5 | 72.0* | -0.62 | 7.5
COc1ccc(/C=N/NC(=O)CCc2n[nH]c(=O)[nH]c2=O)cc1O | -0.1 | x | x | x | 0.72 | x
O=C(N/N=C/c1ccc(-c2ccc([N+](=O)[O-])cc2)o1)C(O)c1ccccc1 (stereo not given) | 5.5* | x | x | x | 1.37 | x
CCOC(=O)COc1ccc(Br)cc1/C=C\c1[nH]c(=O)[nH]c(=O)c1[N+](=O)[O-] | -2.6 | x | x | x | 0.63 | x
COc1ccc(C(=O)N(Cc2ccccc2)Cc2cc3cc4c(cc3[nH]c2=O)OCCO4)cc1 | -5.9 | -38.2 | -71.8 | -23.7 | -2.05 | 71.8*
OCCNc1nc(N2CCN(Cc3ccccc3)CC2)nc2ccccc12 | -1.5 | 9.9 | 3.9 | -4.5 | -0.42 | -3.9
CN1CCN(C(=S)c2ccc(-c3cccc(Cl)c3Cl)o2)CC1 | 0.3 | x | x | x | -1.7 | x
CC1=C2C3OC(=O)C(C)[C@@H]3CC[C@](C)(O)C2C2C3C4C5(C12)[C@H]1OC(=O)[C@@H](C)C1CC[C@]4(C)O[C@]5(C)[C@@H]3O (stereo not given in full) | -1.4 | x | x | x | 0.86 | x
COc1cc2[nH]c(=O)n(CCC(=O)N3CCN(c4cc(Cl)ccc4C)CC3)c(=O)c2cc1OC | -7.4 | -0.2 | -1.7 | 82.8* | -0.86 | 1.7
CCOC(=O)C(NC(=O)N(C)C)(Nc1sc(C)c(CC)c1C#N)C(F)(F)F (stereo not given) | -1.8 | x | x | x | 0.05 | x
COC(=O)CN1C(=O)CSc2ncccc21 | -0.3 | x | 52.0* | -13.2 | 0.49 | -48.9
SMILES | MRP-1 activ | MRP reversal | IL1B NFkB pot | IL1B cytotox | SDO1 yeast rescue | NFkB transloc inh
Cc1ccc2c(C)nc(/N=C(\N)NC(=O)N3c4ccccc4Sc4ccccc43)nc2c1 | 10.6* | x | x | x | -0.86 | x
Cc1nn(Cc2ccc(Cl)cc2Cl)c(C)c1NC(=O)c1ccc(COc2cc(Cl)ccc2Cl)o1 | 5.6* | x | -0.6 | -6.5 | -0.53 | 0.6
CC(C)NS(=O)(=O)c1ccc(OCC(=O)NCC2CCCO2)c(Cl)c1 (stereo not given) | -0.3 | -1.4 | -3.1 | 15.7 | 0.47 | 3.1
NNC(=S)NCc1ccc2c(c1)OCO2 | 0.3 | x | x | x | 0.67 | x
CCOC(=O)N/N=C/c1ccc(C)o1 | -1.8 | x | -32.7 | -12.3 | 0.1 | 32.7*
Cc1ccc(N=C(NOCc2ccc(Cl)cc2Cl)c2nonc2N)c(C)c1 | -2.9 | 57.0* | 16.5 | -22.8 | 0.88 | -16.5
